14 compounds from PubChem BioAssay (NCATS) can be followed below.

The target in assay [1] is Lysosomal acid glucosylceramidase (Homo sapiens) (UniProt P04062). Nature of the assay: Glucocerebrosidase-p2 (AID 348; in the data active = potency below about 10 µM; also: potency is read from the fitted curve at half-maximal effect). To be noted: purified GBA, blue fluorogenic substrate, 40 min. The gist of the method:
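Normal human glucocerebrosidase (0.2 nM) with blue fluorogenic substrate (80 uM final) in citrate/phosphate pH 5.9 with 10mM sodium taurocholate, 0.01% tween-20; 40 min RT, NaOH/glycine stop; fluorescence Ex 365/Em 440; AC50 from a titration from 0.6 nM upwards.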

The nature of assay [2]: AP1 Signaling Pathway (AID 357).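 Also: ME-180 reporter cells stimulated with EGF at its EC50 level; % is scaled to controls: 0 for no effect and ±100 for the full control effect.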 To be noted: ME-180 AP-1-bla reporter, EGF-induced, beta-lactamase ratio, 5 h; at 7.69 µM (top of the series) unless noted. In outline: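 First, ME-180 AP-1-bla cells were cultured overnight at 37 °C in low-serum Opti-MEM. Next, titrated compounds with EC50 EGF were incubated 5 hours. Finally, CCF4 was added for 2.5 hours and the 460/530 nm ratio recorded.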

A short description of assay [3]: NFAT Signaling Pathway (AID 444).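 Also: carbachol stimulus at about its EC50 of 1 µM final; % is scaled to controls: 0 for no effect and ±100 for the full control effect.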 To be noted: Jurkat NFAT-bla M1, carbachol, beta-lactamase ratio, 5 h; at 7.69 µM (top of the series) unless noted. The gist of the method: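 Jurkat cells carrying an NFAT-driven β-lactamase reporter and co-transfected muscarinic M1 receptor were treated with compound plus carbachol (1 uM final, an EC50 level) for 5 h at 37 °C. CCF4 loading followed for 1 h at RT; 460/530 nm ratio gave %activity.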

The nature of assay [4]: Stat Signaling Pathway (AID 446).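 Also: ME-180 cervical cancer cells given 40 pM IL-6 alongside compound; SIE-controlled beta-lactamase reporter measured as 460/530 nm FRET emission ratio; % is scaled to controls: 0 for no effect and ±100 for the full control effect.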 To be noted: ME-180 SIE beta-lactamase reporter, IL-6 stimulated, 5 h; at 7.69 µM (top of the series) unless noted. In outline: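 FRET read-out (405 nm excitation, 460/530 nm emission) of a beta-lactamase reporter under a STAT-inducible element in ME-180 cervical carcinoma cells. Cells with compound receive 40 pM IL-6 for 5 h. Values are normalised to AC90 stimulation and AC90 JAK-inhibitor controls.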

In assay [5] the target is Glucocorticoid receptor (Homo sapiens) (UniProt P04150). Nature of the assay: GR-GFP Redistribution (AID 450;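 active = compounds whose dose series gives a full or clear partial fitted curve of increased nuclear translocation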; also: potency is read from the fitted curve at half-maximal effect). The settings on record: U2OS GR-GFP nuclear translocation, laser cytometry, 2 h.
For assay [6] the target is unchanged. Nature of the assay: GR-EFC Redistribution (AID 451; calls by dose curve; also: potency is read from the fitted curve at half-maximal effect). To be noted: CHO-K1 GR-EFC translocation, beta-gal luminescence, 2 h. In outline: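 CHO-K1 cells stably expressing nuclear-localized β-gal enzyme acceptor and GR fused C-terminally to the enzyme donor fragment; ligand-driven nuclear translocation restores β-gal by complementation. Compounds titrated up to 46 uM final, 2 h at 37 °C; luminescence read.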

Assay [7] deals with Mitogen-activated protein kinase 10 (Mus musculus) (UniProt Q61831). Put plainly: JNK3 AlphaScreen Assay (AID 530).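 Also: kinase came from lysate of stimulated human HepG2 cells; signal reports phosphorylation of biotinylated GST-cJun 1-79 at Ser73 with 10 µM ATP; % is scaled to controls: 0 for no effect and ±100 for the full control effect.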 To be noted: JNK3 lysate, c-Jun phosphorylation; series mostly up to 57.1 µM. The gist of the method:
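Phosphorylation of biotinylated GST-cJun(1-79) at Ser73 is measured by AlphaScreen proximity luminescence. Enzyme is JNK3 in HepG2 lysates activated with interleukin-1beta and tumor necrosis factor alpha; ATP is 10 uM final.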

For assay [8], the target named is 3',5'-cyclic-AMP phosphodiesterase 4B (Homo sapiens) (UniProt Q07343). Put plainly: qHTS Assay for Inhibitors of PDE-IV (AID 607; active = well fitted activation curve with a large enough effect in the main read-out, with a control signal flat, not every such curve was filed as active; also: % of control where 0% means no effect). To be noted: HEK293 ACTOne CNG channel cells, membrane potential fluorescence; series mostly up to 22.9 µM. In outline: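 Cell-based read-out of cAMP via a modified cyclic nucleotide-gated channel and membrane potential dye (535/590 nm) in HEK293 cells expressing PDE4 endogenously. Compounds tested up to 22.9 uM final; 100 uM RO 20-1724 reference.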

Assay [9] is described as follows: qHTS Assay for Identification of Small Molecule Agonists for Hypoxia Response Element Signaling Pathway (AID 914; active = well fitted activation curve with a large enough effect in the signal ratio, with a control signal flat, not every such curve was filed as active; the % refers to the signal ratio; also: % of control where 0% means no effect). To be noted: ME-180 (cervical carcinoma) HRE-bla reporter, beta-lactamase ratio, CoCl2, 17 h; hits give high values. In outline: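 Compounds in a titration series were added to ME-180 reporter cells alongside an EC50 level of CoCl2. After 17 hours, beta-lactamase activity was read as the 460nm/530nm emission ratio of CCF4, giving AC50 values.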

For assay [10], the target named is Cytochrome P450 3A4 (Homo sapiens) (UniProt P08684). Put plainly: qHTS Assay for Activators of Cytochrome P450 3A4 (AID 885; active = well fitted activation curve with a large enough effect; also: nearly all actives have a fitted effect of over 65% in size). The settings on record: recombinant CYP3A4, Luciferin-PPXE luminescence, 60 min; series mostly up to 57.1 µM. In outline:
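Luminescent readout of luciferin formed from 25 uM Luciferin-PPXE (KM level) by 20 nM CYP3A4 in 200 mM KPO4, with 60 min NADPH-driven reaction at room temperature after 10 min compound exposure. Ketoconazole (57 uM) defined 100% inhibition.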

A number with no mark means an inactive call. Results filed as inconclusive are left out. Calls of active or inactive are those of the source. Unless noted, calls follow the shape of the dose curve; as a rule, active = well fitted curve in either direction with a large enough effect (not every such curve was filed as active); inconclusive = small, poorly fitted or top-dose-only effect, or another doubt; inactive = flat fitted curve, though single readings scatter.

Sequence of Glucocorticoid receptor (Homo sapiens) (P04150 whole entry, looked up, the tested form may be a part): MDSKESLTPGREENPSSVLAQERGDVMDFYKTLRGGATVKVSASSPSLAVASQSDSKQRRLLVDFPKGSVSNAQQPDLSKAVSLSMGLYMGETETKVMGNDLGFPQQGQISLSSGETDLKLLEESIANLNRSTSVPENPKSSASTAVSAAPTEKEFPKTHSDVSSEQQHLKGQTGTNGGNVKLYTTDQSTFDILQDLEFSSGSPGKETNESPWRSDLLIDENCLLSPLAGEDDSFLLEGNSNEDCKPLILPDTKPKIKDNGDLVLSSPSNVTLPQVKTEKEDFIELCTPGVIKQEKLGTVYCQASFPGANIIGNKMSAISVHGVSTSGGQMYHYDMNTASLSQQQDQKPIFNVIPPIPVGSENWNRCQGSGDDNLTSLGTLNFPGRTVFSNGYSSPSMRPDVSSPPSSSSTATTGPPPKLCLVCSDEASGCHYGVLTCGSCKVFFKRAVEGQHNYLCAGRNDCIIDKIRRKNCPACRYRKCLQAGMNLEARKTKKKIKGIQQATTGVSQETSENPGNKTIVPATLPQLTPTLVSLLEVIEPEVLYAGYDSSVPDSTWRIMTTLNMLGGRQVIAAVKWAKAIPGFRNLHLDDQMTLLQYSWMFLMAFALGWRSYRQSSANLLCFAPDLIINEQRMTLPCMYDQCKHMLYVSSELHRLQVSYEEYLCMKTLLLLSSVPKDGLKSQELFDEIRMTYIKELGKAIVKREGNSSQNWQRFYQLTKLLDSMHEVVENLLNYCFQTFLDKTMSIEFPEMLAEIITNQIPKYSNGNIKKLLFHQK
Sequence of 3',5'-cyclic-AMP phosphodiesterase 4B (Homo sapiens) (Q07343 whole entry, looked up): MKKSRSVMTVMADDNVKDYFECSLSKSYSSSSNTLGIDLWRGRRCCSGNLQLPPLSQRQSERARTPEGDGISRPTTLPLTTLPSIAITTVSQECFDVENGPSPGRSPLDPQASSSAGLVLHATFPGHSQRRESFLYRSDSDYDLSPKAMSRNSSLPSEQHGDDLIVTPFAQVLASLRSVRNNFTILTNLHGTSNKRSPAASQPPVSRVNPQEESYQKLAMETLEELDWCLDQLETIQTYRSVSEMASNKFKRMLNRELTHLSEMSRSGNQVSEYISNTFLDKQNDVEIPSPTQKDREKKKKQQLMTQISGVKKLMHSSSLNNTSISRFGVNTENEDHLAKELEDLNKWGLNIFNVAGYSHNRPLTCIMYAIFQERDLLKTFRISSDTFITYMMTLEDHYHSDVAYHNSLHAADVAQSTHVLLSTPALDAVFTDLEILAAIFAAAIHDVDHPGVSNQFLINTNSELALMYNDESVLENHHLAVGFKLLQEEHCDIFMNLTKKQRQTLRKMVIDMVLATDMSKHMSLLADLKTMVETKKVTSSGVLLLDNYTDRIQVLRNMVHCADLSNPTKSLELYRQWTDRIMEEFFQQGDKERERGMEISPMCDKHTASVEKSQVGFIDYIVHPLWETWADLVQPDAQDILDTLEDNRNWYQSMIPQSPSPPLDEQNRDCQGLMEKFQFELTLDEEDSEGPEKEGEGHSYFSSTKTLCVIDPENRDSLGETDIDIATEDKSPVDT
Sequence of Lysosomal acid glucosylceramidase (Homo sapiens) (P04062 whole entry, looked up): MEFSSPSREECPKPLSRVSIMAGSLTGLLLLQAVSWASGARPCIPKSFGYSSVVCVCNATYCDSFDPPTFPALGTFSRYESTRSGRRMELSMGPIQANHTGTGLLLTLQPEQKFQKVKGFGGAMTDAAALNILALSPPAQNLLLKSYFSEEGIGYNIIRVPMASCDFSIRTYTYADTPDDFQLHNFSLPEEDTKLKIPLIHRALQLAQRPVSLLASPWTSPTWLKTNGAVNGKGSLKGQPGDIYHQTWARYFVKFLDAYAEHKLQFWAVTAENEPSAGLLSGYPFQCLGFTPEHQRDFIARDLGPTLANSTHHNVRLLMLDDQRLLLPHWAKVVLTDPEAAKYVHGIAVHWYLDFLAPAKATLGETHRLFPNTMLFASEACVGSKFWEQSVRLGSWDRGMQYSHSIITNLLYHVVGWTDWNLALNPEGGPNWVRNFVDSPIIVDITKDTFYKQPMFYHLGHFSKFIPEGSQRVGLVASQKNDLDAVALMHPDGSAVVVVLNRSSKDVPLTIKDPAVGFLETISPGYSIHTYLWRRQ
Sequence of Cytochrome P450 3A4 (Homo sapiens) (P08684 whole entry, looked up): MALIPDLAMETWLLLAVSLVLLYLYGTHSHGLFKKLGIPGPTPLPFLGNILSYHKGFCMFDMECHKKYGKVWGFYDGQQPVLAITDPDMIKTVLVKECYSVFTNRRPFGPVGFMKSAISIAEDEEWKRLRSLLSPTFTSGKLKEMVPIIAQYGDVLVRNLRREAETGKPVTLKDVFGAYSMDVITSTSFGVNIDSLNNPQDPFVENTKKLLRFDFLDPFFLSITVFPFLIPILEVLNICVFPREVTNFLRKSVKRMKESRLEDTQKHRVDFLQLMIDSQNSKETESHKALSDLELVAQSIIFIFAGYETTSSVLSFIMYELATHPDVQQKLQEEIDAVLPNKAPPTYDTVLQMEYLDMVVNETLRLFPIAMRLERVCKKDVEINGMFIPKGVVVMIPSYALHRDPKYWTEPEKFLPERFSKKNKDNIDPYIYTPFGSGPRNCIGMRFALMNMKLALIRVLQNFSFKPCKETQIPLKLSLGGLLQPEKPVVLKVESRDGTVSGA

`CC(C)[C@]1(O)[C@@H](OC(=O)c2ccc[nH]2)[C@]2(O)[C@@]3(C)C[C@@]4(O)O[C@@]5([C@H](O)[C@@H](C)CC[C@]35O)[C@]2(O)[C@]41C`: the Potency is > 11.4 µM in assay [1], > 46 µM in assay [5] and > 9.22 µM in assay [6]. Also, the activity change, negative = inhibition in assay [2] was 3.13%; in assay [3], 3.93%; in assay [7], 0.163% [at 11.4 µM]. Moreover, in assay [4], the activity, negative = inhibition was -4.77%. Moreover, the compound was classed as inactive in assay [8]. For the same compound, the activation in assay [9] is 12.8%.
Regarding `O=S(=O)(Nc1nccs1)c1ccc([As](=O)(O)O)cc1`, the Potency in assay [1] was > 11.4 µM; in [5], > 46 µM; in [6], > 9.22 µM. The activity change, negative = inhibition in assay [2] is 4.77%; in assay [3], 8.49%; in [7], 2.72% [at 11.4 µM]. The activity, negative = inhibition in assay [4] is 10.3%. In addition, in [8], the compound was classed as inactive.
Turning to `C[C@@](Br)(C(=O)O)[C@H](Br)C(=O)O`, the Potency in [1] is > 11.4 µM; in assay [5], > 46 µM; in assay [6] it was > 9.22 µM. For the same compound, the activity change, negative = inhibition in assay [2] is 3.08%; in [3] it was 17.1%; in [7], 1.39% [at 11.4 µM]. Further, in assay [4], the activity, negative = inhibition was 8.31%. In assay [8], the compound was classed as inactive.
Regarding `C[C@@]12CC[C@H]3[C@@H](CC[C@H]4C[C@@H](O)CC[C@]43C)[C@H]1CC[C@@H]2C(=O)C[C@H](O)C(F)(F)F`, the figures for the Potency in assay [1], in assay [5] and in assay [6] were > 11.4 µM, > 46 µM and > 9.22 µM, respectively. Also, the activity change, negative = inhibition in [2] is 5.97%; in assay [3], 5.84%. Further, in assay [4], the activity, negative = inhibition was -6.11%. Further, the outcome in [8] was inactive.
As to `NC1(P(=O)(O)O)CCCCC1`, the figures for the Potency in assay [1], in [5] and in [6] were > 11.4 µM, > 46 µM and > 9.22 µM, respectively. Further, the activity change, negative = inhibition is 11.8% in [2], -8.61% in assay [3] and 5.68% [at 11.4 µM] in assay [7]. In assay [4], the activity, negative = inhibition is 4.3%. Besides, the compound was classed as inactive in assay [8].
`Cc1c([C@@H](C)[C@H]2NC[C@H](C)C[C@@H]2O)ccc2c1C[C@@H]1[C@H]2CC=C2C[C@@H](O)CC[C@@]21C`: the results for the Potency in [1], in assay [5] and in [6] were > 11.4 µM, > 46 µM and > 9.22 µM, respectively. The figures for the activity change, negative = inhibition in assay [2], in [3] and in [7] were -4.38%, -6.08% and -0.822% [at 11.4 µM], respectively. Besides, the activity, negative = inhibition in [4] was -1.08%. Also, the compound was classed as inactive in [8]. Besides, the activity change, positive = activation in [10] is -38% [at 11.4 µM]. For the same compound, in [9], the activation was 4.43%.
Turning to `C[C@@]12CC[C@H]3[C@H](CCC4=CC(=O)CC[C@H]43)[C@H]1CC[C@H]2OC1(O)C(=O)c2ccccc2C1=O`, the figures for the Potency in assay [1], in assay [5] and in assay [6] were > 11.4 µM, > 46 µM and > 9.22 µM, respectively. Further, the activity change, negative = inhibition in assay [2] is 1.93%; in assay [3], -18.3%; in [7], -3.36% [at 11.4 µM]. Also, the activity, negative = inhibition in [4] was -10.1%. Further, the call in [8] was inactive.
For `CC(C)(C)c1cc(C#N)cc(Br)c1OP(=O)(Oc1c(Br)cc(C#N)cc1C(C)(C)C)c1ccccc1`, the Potency in assay [1] was > 11.4 µM; in assay [5], > 46 µM; in assay [6], > 9.22 µM. Also, the activity change, negative = inhibition is 7.55% in assay [2] and -6.35% in assay [3]. The activity, negative = inhibition in assay [4] is 16.6%. Moreover, the result in assay [8] was inactive.
On to `O=C(O)[C@H]1C2c3ccccc3C(c3ccccc32)[C@@H]1C(=O)NCC1CC1`, for which the figures for the Potency in assay [1], in [5] and in assay [6] were > 11.4 µM, > 46 µM and > 9.22 µM, respectively. Further, the figures for the activity change, negative = inhibition in [2] and in [3] were 1.37% and -3.96%, respectively. In assay [4], the activity, negative = inhibition was 26.5%. Further, the compound was called inactive in [8]. The activation in assay [9] was -0.158%.
For the compound `O.O.[NH-]C1(C(=O)O)CCCC1.[NH-]C1(C(=O)O)CCCC1.[Ni+2]`, the results for the Potency in assay [1], in [5] and in [6] were > 11.4 µM, > 46 µM and > 9.22 µM, respectively. Also, the activity change, negative = inhibition in [2] is 8.54%; in assay [3], -0.81%. The activity, negative = inhibition in assay [4] was -5.65%. In addition, the compound was classed as inactive in assay [8].
`COc1ccc(C[C@@H]2C(=O)N[C@H](C)C(=O)N(C)[C@@H]3C(=O)N(C)[C@@H](Cc4ccc(O)c(c4)Oc4ccc(cc4)[C@H]3O)C(=O)N[C@@H](C)C(=O)N[C@H](C)C(=O)N2C)cc1`: the Potency in assay [1] is > 11.4 µM; in assay [5] it was > 46 µM; in assay [6], > 9.22 µM. Also, the activity change, negative = inhibition in [2] is -121% (active); in assay [3], -133% (active); in assay [7], 3.04% [at 11.4 µM]. Moreover, the activity, negative = inhibition in [4] is -105% (active). Also, the outcome in assay [8] was inactive.
For `COC(=O)[C@@H]1c2cc3c(c(O)c2[C@@H](O)C[C@]1(C)O)C(=O)c1c(O)cc2c(c1C3=O)O[C@H]1O[C@@]2(C)[C@@H](O)[C@H](N(C)C)[C@H]1O`, the Potency was > 11.4 µM in assay [1], > 46 µM in assay [5] and > 9.22 µM in assay [6]. Further, the activity change, negative = inhibition in assay [2] was -3.96%; in assay [3] it was 6.8%; in assay [7] it was -5.17% [at 11.4 µM]. Besides, the activity, negative = inhibition in assay [4] is -3.22%. In addition, in [8], the compound was called inactive.
For the compound `C[C@@]12Cc3cnc(-c4ccccc4)nc3C[C@@H]1CC[C@@H]1[C@H]3CC[C@@](C)(O)[C@]3(C)CC[C@@H]12`, the Potency in [1] is > 11.4 µM; in [5], > 46 µM; in [6], > 9.22 µM. The values for the activity change, negative = inhibition in assay [2], in assay [3] and in assay [7] were 5.09%, -13.1% and 3.79% [at 11.4 µM], respectively. In [4], the activity, negative = inhibition is 1.77%. For the same compound, the compound was classed as inactive in assay [8].
As for `CC[C@@](O)(C(=O)O)c1cc2n(c(=O)c1CO)Cc1cc3ccccc3nc1-2`, the Potency in [1] was > 11.4 µM; in assay [5], > 46 µM; in assay [6] it was > 9.22 µM. The values for the activity change, negative = inhibition in assay [2], in [3] and in assay [7] were 0.967%, -9.59% and 3.55% [at 11.4 µM], respectively. In addition, the activity, negative = inhibition in [4] is -0.155%. For the same compound, the result in [8] was inactive. Besides, in [10], the activity change, positive = activation was -36.6% [at 11.4 µM].
